# In the supplement of paper PMC6555819:
# What was measured:
# Assay in all cases: PBM binding z-score (relative to random genomic background probes); higher = stronger binding; sequences stand for … in GC…GCGATTGACAGCGTAGAATGAAGG
# [1] = system: FXR:RXRa (NR concentration 270 nM, RXRa partner concentration 90 nM)
# How it was run: (§1)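 Binding z-scores take random background probes as their reference. They come from custom Agilent 4×180K protein-binding microarrays incubated 1 h with ligand-free nuclear receptor dimers, with antibodies against each partner (one per run) detecting binding. Scanned fluorescence was regression-normalized.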
# [2] = system: LXRa:RXRa (NR concentration 270 nM, RXRa partner concentration 90 nM)
# How it was run: as §1
# [3] = system: LXRa homodimer (NR concentration 270 nM)
# How it was run: as §1
# [4] = system: LXRb:RXRa (NR concentration 270 nM, RXRa partner concentration 90 nM)
# How it was run: as §1
# [5] = system: LXRb homodimer (NR concentration 270 nM)
# How it was run: as §1
# [6] = system: PPARa:RXRa (NR concentration 270 nM, RXRa partner concentration 90 nM)
# How it was run: as §1
# [7] = system: PPARg:RXRa (NR concentration 180 nM, RXRa partner concentration 90 nM)
# How it was run: as §1
# [8] = system: PPARg:RXRa 270nM:90nM, anti-RXR (NR concentration 270 nM, RXRa partner concentration 90 nM)
# How it was run: as §1
# [9] = system: PPARg:RXRa 30nM:10nM, anti-RXR (NR concentration 30 nM, RXRa partner concentration 10 nM)
# How it was run: as §1
# [10] = system: PPARg:RXRa 90nM:30nM, anti-RXR (NR concentration 90 nM, RXRa partner concentration 30 nM)
# How it was run: as §1
# [11] = system: PPARg:RXRa DBDmut IVT, anti-RXR (DBD mutation: RXRa K156A/R161A, NR concentration 270 nM, RXRa partner concentration 90 nM)
# How it was run: as §1
# [12] = system: PPARg:RXRa IVT, anti-PPARg (NR concentration 270 nM, RXRa partner concentration 90 nM)
# How it was run: as §1
# [13] = system: PPARg DBDmut:RXRa IVT, anti-PPARg (DBD mutation: PPARg1 K132A/R137A, NR concentration 270 nM, RXRa partner concentration 90 nM)
# How it was run: as §1
# [14] = system: PPARg DBDmut IVT, anti-PPARg (DBD mutation: PPARg1 K132A/R137A, NR concentration 270 nM)
# How it was run: as §1
# [15] = system: PPARg homodimer (NR concentration 180 nM)
# How it was run: as §1
# [16] = system: PXR:RXRa (NR concentration 270 nM, RXRa partner concentration 90 nM)
# How it was run: as §1
# [17] = system: PXR homodimer (NR concentration 270 nM)
# How it was run: as §1
# [18] = system: RARa:RXR (NR concentration 270 nM, RXRa partner concentration 90 nM)
# How it was run: as §1
# [19] = system: RARa homodimer (NR concentration 270 nM)
# How it was run: as §1
# [20] = system: RARb:RXRa (NR concentration 270 nM, RXRa partner concentration 90 nM)
# How it was run: as §1
Sequence,PBM binding z-score [1],PBM binding z-score [2],PBM binding z-score [3],PBM binding z-score [4],PBM binding z-score [5],PBM binding z-score [6],PBM binding z-score [7],PBM binding z-score [8],PBM binding z-score [9],PBM binding z-score [10],PBM binding z-score [11],PBM binding z-score [12],PBM binding z-score [13],PBM binding z-score [14],PBM binding z-score [15],PBM binding z-score [16],PBM binding z-score [17],PBM binding z-score [18],PBM binding z-score [19],PBM binding z-score [20]
AACGAAAGGTCGTGAGGTGAGTATACAGAAAGGC,5.67,4.36,0.174,3.32,-0.0859,5.07,4.41,4.6,1.54,3.21,0.775,2.28,0.36,0.0984,1.96,3.37,0.132,4.22,0.704,4.04
GCAGACAGGTGAAACGCAGGTACCTCAGGGTGGC,-0.505,-0.351,-1.08,-0.737,-1.1,0.616,0.419,-0.439,-0.666,-0.889,0.673,0.204,-1.1,-1.9,-1.33,-0.784,-0.782,-0.474,-1.48,0.346
AGAATGAGGTTAAGGTCAGGGAAACAGAATACAT,5.36,4.12,0.675,3.93,0.526,5.21,5.25,5.04,2.44,4.29,3.24,4.55,1.51,0.964,3.35,3.77,1.59,4.47,2.44,4.27
ATATGTAGGTTAACGGTCATTCAGGTTGGTTCGC,2.12,2.46,2.98,2.2,1.2,5.22,9.32,8.6,7.82,9.3,8.01,8.1,3.09,2.01,2.2,1.84,0.701,2.01,0.573,2.41
CGAACTAGGTCATTGACAGGTCAGTGAATAGTAA,4.77,4.22,2.06,3.2,0.218,5.01,7.86,6.55,3.81,6.32,8.05,7.99,2.07,0.617,3.26,3.56,0.482,5.11,0.887,4.25
ATATGTAGGTTAGCTGGGGTCACTCAGACTAGGC,4.47,5.35,1.4,4.08,1.05,5.03,5.15,5.18,2.81,4.46,6.74,6.02,1.28,0.639,2.37,5.85,2.05,5.16,0.798,3.22
CAAACTACGTCAAGAGGTCAAAGTCCGCTTCCCG,5.07,5.77,5.87,4.77,2.06,5.09,3.07,4.83,2.39,4.26,1.03,2.44,1.05,0.608,3.36,5.8,3.22,6.09,1.56,4.01
